Measured values published in PubChem BioAssay AID678 (Vanderbilt High Throughput Screening Facility, 2007).
Out of some 1,700 compounds screened, about 15 (0.9%) were called active.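 Rule for the calls: active = fluorescence response below the plate's average for near-maximal glutamate wells, less 3 SD of those wells; inactive = the rest.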 Not all results are given here.

What follows are molecules tested against Metabotropic glutamate receptor 4 (Homo sapiens) (UniProt Q14833) (assay: mGluR4 calcium signal in M1 antagonist follow-up – cell-based, antagonist mode, secondary assay 1, M1 allosteric modulator project (AID 678;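 note: raw unnormalized fluorescence span taken in the window right after glutamate addition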)). Conditions: CHO-mGluR4 calcium flux, Fluo-4 fluorescence, glutamate EC80; at 10 µM; hits give low values.

Row | Compound | fluorescence response (max-min)
1 | CN1CCN(c2ccc(NC(=O)COc3ccc(Cl)cc3Cl)cc2)CC1 | 245 (inactive)
2 | O=C(C(c1ccccc1)c1ccccc1)N1CCN(CC(O)COc2ccccc2)CC1 (stereo unspecified) | 172 (inactive)
3 | C=CCSc1nc2ccccc2[nH]1 | 255 (inactive)
4 | COC(CCN(C)C)(c1ccccc1)c1ccccc1 | 257 (inactive)
5 | CCN1CCN(c2c(Cl)cccc2NC(=O)c2ccc(Br)o2)CC1 | 203 (inactive)
6 | O=C(Nc1ccncc1)c1c(F)cccc1F | 195 (inactive)
7 | CCn1c(=O)cc(OCC(=O)NCCCN2CCN(c3cccc(Cl)c3)CC2)c2ccccc21 | 275 (inactive)
8 | CCOC(=O)c1c(NC(=O)CSc2nnc(CN3CCOCC3)n2C)sc2c1CCCC2 | 212 (inactive)
9 | COC(=O)c1ccc(C2C3=C(Nc4nnnn42)c2ccccc2OC3)cc1 (stereo unspecified) | 256 (inactive)
10 | CCC/C(O)=C1\C(=O)CC(C)(C)CC1=Nc1ccccc1OC | 272 (inactive)
11 | CCOC(=O)Nc1ccc2c(c1)N(C(=O)CN1CCN3CCCC3C1)c1ccccc1CC2 (stereo unspecified) | 187 (inactive)
12 | O=C(c1ccc(-n2cnnn2)cc1)N1CCN(C(c2ccccc2)c2ccccc2)CC1 | 242 (inactive)
13 | CCOC(=O)N1CCN(S(=O)(=O)c2cc(Br)cc3c2N(C(=O)C2CC2)CC3)CC1 | 246 (inactive)
14 | Cc1cc(C)n(-c2nc(SCC(=O)N3CCCC3)c3c4c(sc3n2)CCCC4)n1 | 193 (inactive)
15 | CCCCN(CCCC)C(=O)CCS(=O)(=O)c1ccc2c(c1)n(C)c(=O)c(=O)n2C | 272 (inactive)
16 | C=C(C)Cn1c(N2CCCC2)nc2c1c(=O)[nH]c(=O)n2C | 203 (inactive)
17 | Cc1c(C)c2cc3c4c(oc3c(C)c2oc1=O)CCCC4 | 174 (inactive)
18 | CCN1C(=O)/C(=C2\SC(N3CCCCC3)=NC2=O)c2ccccc21 | 235 (inactive)
19 | CCCCOc1ccc(C(C)(O)CCN2CCOCC2)cc1 (stereo unspecified) | 209 (inactive)
20 | O=C(CCCN1C(=O)CSc2ncccc21)N1CCN(c2cccc(C(F)(F)F)c2)CC1 | 263 (inactive)
21 | COc1ccccc1OCCOc1ccc(/C=N/n2cnnc2)cc1 | 239 (inactive)
